# In PubChem BioAssay:
# Records with an inconclusive call do not appear. The source made the active and inactive calls.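 The calls were made as follows, unless noted: active = normalized viability below 100% at a tested concentration; inactive = the rest.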
# Key:
# [1] = growth inhibition of DIPG glioma cells, dose response, cell-based, SU-DIPG-XVII, MIPE5.0, CellTiter-Glo, qHTS (AID 1347060; cut-off not given, nearly all actives have AC50 up to about 26 µM;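 also: cells exposed to compound for 48 hours before viability readout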); details: SU-DIPG-XVII viability, CellTiter-Glo ATP luminescence
# [2] = growth inhibition of DIPG glioma cells, dose response, cell-based, SU-DIPG-XIII, MIPE4.0, CellTiter-Glo, qHTS (AID 1347061; cut-off not given, nearly all actives have AC50 up to about 37 µM;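 also: cells exposed to compound for 48 hours before readout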); details: SU-DIPG-XIII viability, CellTiter-Glo ATP luminescence
# [3] = growth inhibition of DIPG glioma cells, dose response, cell-based, JHH-DIPG-1, MIPE4.0, CellTiter-Glo, qHTS (AID 1347062; cut-off not given, nearly all actives have AC50 up to about 27 µM;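 also: cells exposed to compound for two days before readout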); details: JHH-DIPG-1 viability, CellTiter-Glo ATP luminescence
# [4] = growth inhibition of DIPG glioma cells, dose response, cell-based, SU-DIPG-IV, MIPE4.0, CellTiter-Glo, qHTS (AID 1347063; cut-off not given, nearly all actives have AC50 up to about 30 µM;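 also: compound exposure lasted 48 hours before the viability readout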); details: SU-DIPG-IV viability, CellTiter-Glo ATP luminescence
# [5] = growth inhibition of DIPG glioma cells, dose response, cell-based, SU-DIPG-XIII, MIPE5.0, CellTiter-Glo, qHTS (AID 1347064; cut-off not given, nearly all actives have AC50 up to about 23 µM;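 also: cells exposed to compound for 48 hours before the viability read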); details: SU-DIPG-XIII viability, CellTiter-Glo ATP luminescence
# [6] = viability loss in pontine glioma line – cell-based, SU-DIPG-XXV, MIPE5.0, CellTiter-Glo, qHTS, dose response (AID 1347065; cut-off not given, nearly all actives have AC50 up to about 26 µM;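 also: cells exposed to compound for 48 hours before ATP readout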); details: CellTiter-Glo ATP luminescence
# [7] = SU-DIPG-VI glioma cell viability, MIPE4.0 library, CellTiter-Glo luminescence, qHTS (AID 1347066; cut-off not given, nearly all actives have AC50 up to about 30 µM;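 also: cells exposed to compound for 48 hours before readout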); details: CellTiter-Glo ATP luminescence
# [8] = JHH-DIPG-1 glioma cell viability, MIPE5.0 library, CellTiter-Glo luminescence, qHTS (AID 1347067; cut-off not given, nearly all actives have AC50 up to about 26 µM;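 also: cells exposed to compound for 48 hours before readout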); details: JHH-DIPG-1 glioma viability, CellTiter-Glo ATP luminescence
# [9] = SU-DIPG-XXV glioma cell viability, MIPE5.0 library, qHTS (AID 1347068; cut-off not given, nearly all actives have IC50 up to about 30 µM;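 also: cells exposed to compound for 48 hours before viability readout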)
# [10] = sensitizers of A549 cells to miR-34 induction, primary screen, imaging, A549 dox-inducible miR-34, nuclei and caspase counts (AID 1347080;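 active = compounds whose cell count with miR-34 switched on is under 0.7 times the count with it off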); details: A549 miR-34 inducible, Hoechst nuclei count, 48 h
# [11] = modifiers of HSF1 nuclear foci, imaging, Selleck Cancer Library (AID 1347162; in the data active = plate-normalised HSF1 focus index below about 0.46); details: human cells, at 10 µM; SSMD: measured here: HSF1 foci SSMD mean; cell count: measured here: cell number; plate-normalised HSF1 focus index: stronger effect = lower value
# [12] = survival rescue of mitochondrial mutant cells in low glucose, primary screen, MELAS cybrids, Rieske KO mouse fibroblasts, CellTiter-Glo (AID 1508586;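 active = mean z-score across replicates of 1.96 or higher in either the MELAS or the Rieske mutant cell line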;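 also: z relative to plate mean and SD of compound and empty wells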)
# [13] = ovarian cancer cell viability with rucaparib, profiling panel, oncology-focused library, rucaparib conditional (AID 1508598); details: patient-derived ovarian cancer cells, CellTiter-Glo viability, 144 h, stronger effect = lower value
# [14] = LFS_MB_P medulloblastoma growth inhibition, cell-based, chromothripsis tumors, cisplatin or BGB combos (AID 1671449; in the data active = inhibition above about 80%;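 also: cells exposed for 96 hours; 0% = vehicle DMSO and 100% = killing by high DMSO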); details: LFS_MB_P medulloblastoma cells
# [15] = HDN33 neuroblastoma growth inhibition, cell-based, chromothripsis tumors, cisplatin or BGB combos (AID 1671450; in the data active = inhibition above about 80%;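 also: cells exposed to compound for four days; 0% = vehicle DMSO and 100% = cell killing by high DMSO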); details: HDN33 neuroblastoma cells, stronger effect = higher value
# [16] = ICB984 medulloblastoma cell growth inhibition, synergistic combos for chromothripsis tumors, cisplatin or BGB combos (AID 1671451; call rule not given here;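 also: cells exposed for 96 hours before readout; 0% = vehicle DMSO and 100% = killing by high DMSO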); details: ICB984 medulloblastoma cells, drug combinations, stronger effect = higher value
# [17] = HTB85 osteosarcoma cell growth inhibition, synergistic combos for chromothripsis tumors, BGB or cisplatin IC20 combos (AID 1671453; in the data active = inhibition above about 80%;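 also: cells exposed for 96 hours before readout; 0% = vehicle DMSO and 100% = high DMSO killing control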); details: HTB85 osteosarcoma cells, drug combinations, stronger effect = higher value
# [18] = MDA-MB-436 breast carcinoma cell growth inhibition, synergistic combos for chromothripsis tumors, BGB or cisplatin combos (AID 1671458; call rule not given here;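 also: cells exposed for 96 hours; 0% = vehicle DMSO and 100% = killing by high DMSO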); details: MDA-MB-436 breast carcinoma growth inhibition, drug combinations, stronger effect = higher value
# [19] = growth inhibition of BT084 medulloblastoma cells, cell-based, ICGC_MB145, cisplatin and BGB IC40 combos (AID 1671461; in the data active = inhibition above about 80%;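 also: cells exposed to drugs for 96 hours; 0% = vehicle DMSO and 100% = high DMSO full killing control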); details: drug combinations, stronger effect = higher value
# [20] = growth inhibition of RCMB18 medulloblastoma cells, cell-based, cisplatin and BGB IC40 combos (AID 1671462; in the data active = inhibition above about 80%;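 also: cells exposed to compound for four days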); details: stronger effect = higher value
structure (smiles),measurement,setting,value
Nc1ccc(-c2ccc3ncc4ccc(=O)n(-c5cccc(C(F)(F)F)c5)c4c3c2)cn1,AC50,[1],93.4 nM (active)
same,AC50,[2],132 nM (active)
same,AC50,[3],74.3 nM (active)
same,AC50,[4],33.2 nM (active)
same,AC50,[5],23.5 nM (active)
same,AC50,[6],20.9 nM (active)
same,AC50,[7],187 nM (active)
same,AC50,[8],166 nM (active)
same,IC50,[9],235 nM (active)
same,fold change,"[10]; stronger effect = lower value, cell number ratio, induced over uninduced",1 (inactive)
same,fold change,[10]; measured here: relative caspase fold change +Dox/-Dox,1.14
same,cell count,"[10]; measured here: total cells with miR-34 induction, stronger effect = lower value",1420
same,cell count,[10]; measured here: total cells without miR-34 induction,1410
same,SSMD,[11],2.81
same,cell count,[11],6780
same,plate-normalised HSF1 focus index,[11],1.15 (inactive)
same,z-score,"[12]; MELAS cybrid survival, CellTiter-Glo 48 h, stronger effect = higher value",3.27 (active)
same,z-score,"[12]; Rieske KO mouse fibroblast survival, CellTiter-Glo 72 h",-0.678
same,viability,"[13]; at 0.000305 µM, OCI-C5x cells, with rucaparib 10 µM, 100% = cells with rucaparib alone",117% (inactive)
same,viability,"[13]; at 0.000305 µM, OCI-C5x cells, without rucaparib",112% (inactive)
same,viability,"[13]; at 0.000305 µM, OCI-P5x cells, with rucaparib 20 µM, 100% = cells with rucaparib alone",87.4% (active)
same,viability,"[13]; at 0.000305 µM, OCI-P5x cells, without rucaparib",87.8% (active)
same,viability,"[13]; at 0.00122 µM, OCI-C5x cells, with rucaparib 10 µM, 100% = cells with rucaparib alone",107% (inactive)
same,viability,"[13]; at 0.00122 µM, OCI-C5x cells, without rucaparib",119% (inactive)
same,viability,"[13]; at 0.00122 µM, OCI-P5x cells, with rucaparib 20 µM, 100% = cells with rucaparib alone",89.2% (active)
same,viability,"[13]; at 0.00122 µM, OCI-P5x cells, without rucaparib",90.5% (active)
same,viability,"[13]; at 0.00488 µM, OCI-C5x cells, with rucaparib 10 µM, 100% = cells with rucaparib alone",118% (inactive)
same,viability,"[13]; at 0.00488 µM, OCI-C5x cells, without rucaparib",83.6% (active)
same,viability,"[13]; at 0.00488 µM, OCI-P5x cells, with rucaparib 20 µM, 100% = cells with rucaparib alone",79.7% (active)
same,viability,"[13]; at 0.00488 µM, OCI-P5x cells, without rucaparib",60.8% (active)
same,viability,"[13]; at 0.0195 µM, OCI-C5x cells, with rucaparib 10 µM, 100% = cells with rucaparib alone",113% (inactive)
same,viability,"[13]; at 0.0195 µM, OCI-C5x cells, without rucaparib",72% (active)
same,viability,"[13]; at 0.0195 µM, OCI-P5x cells, with rucaparib 20 µM, 100% = cells with rucaparib alone",70.7% (active)
same,viability,"[13]; at 0.0195 µM, OCI-P5x cells, without rucaparib",49.8% (active)
same,viability,"[13]; at 0.0781 µM, OCI-C5x cells, with rucaparib 10 µM, 100% = cells with rucaparib alone",109% (inactive)
same,viability,"[13]; at 0.0781 µM, OCI-C5x cells, without rucaparib",92.2% (active)
same,viability,"[13]; at 0.0781 µM, OCI-P5x cells, with rucaparib 20 µM, 100% = cells with rucaparib alone",77.9% (active)
same,viability,"[13]; at 0.0781 µM, OCI-P5x cells, without rucaparib",63.5% (active)
same,viability,"[13]; at 0.313 µM, OCI-C5x cells, with rucaparib 10 µM, 100% = cells with rucaparib alone",109% (inactive)
same,viability,"[13]; at 0.313 µM, OCI-C5x cells, without rucaparib",89.4% (active)
same,viability,"[13]; at 0.313 µM, OCI-P5x cells, with rucaparib 20 µM, 100% = cells with rucaparib alone",73.5% (active)
same,viability,"[13]; at 0.313 µM, OCI-P5x cells, without rucaparib",65.9% (active)
same,viability,"[13]; at 1.25 µM, OCI-C5x cells, with rucaparib 10 µM, 100% = cells with rucaparib alone",62.2% (active)
same,viability,"[13]; at 1.25 µM, OCI-C5x cells, without rucaparib",70.5% (active)
same,viability,"[13]; at 1.25 µM, OCI-P5x cells, with rucaparib 20 µM, 100% = cells with rucaparib alone",67.9% (active)
same,viability,"[13]; at 1.25 µM, OCI-P5x cells, without rucaparib",54.1% (active)
same,viability,"[13]; at 5 µM, OCI-C5x cells, with rucaparib 10 µM, 100% = cells with rucaparib alone",33.1% (active)
same,viability,"[13]; at 5 µM, OCI-C5x cells, without rucaparib",29.5% (active)
same,viability,"[13]; at 5 µM, OCI-P5x cells, with rucaparib 20 µM, 100% = cells with rucaparib alone",10.8% (active)
same,viability,"[13]; at 5 µM, OCI-P5x cells, without rucaparib",14.6% (active)
same,inhibition,"[14]; at 0.5 µM, stronger effect = higher value",5.33% (inactive)
same,inhibition,"[14]; measured here: combination with BGB IC20, at 0.005 µM",-20%
same,inhibition,"[14]; measured here: combination with BGB IC40, at 0.005 µM",59.9%
same,inhibition,"[14]; measured here: combination with BGB IC40, at 0.05 µM",-36.1%
same,inhibition,"[14]; measured here: combination with cisplatin, at 0.5 µM, stronger effect = higher value",3.19%
same,inhibition,"[14]; measured here: combination with cisplatin, at 5 µM, stronger effect = higher value",92.6%
same,inhibition,"[15]; BGB combo, at 5 µM",89.3%
same,inhibition,[15]; at 0.5 µM,32.1% (inactive)
same,inhibition,"[15]; cisplatin combo, at 5 µM",93.5%
same,inhibition,"[15]; measured here: with BGB IC20 combination, at 0.5 µM",14.7%
same,inhibition,"[15]; measured here: with cisplatin IC20 combination, at 0.5 µM",43.5%
same,inhibition,"[15]; single agent, at 5 µM",91.8%
same,inhibition,"[16]; BGB IC20 combo, at 0.005 µM",18.5%
same,inhibition,"[16]; BGB IC40 combo, at 0.005 µM",13.6%
same,inhibition,"[16]; BGB IC40 combo, at 0.05 µM",80.5%
same,inhibition,[16]; at 0.5 µM,-14.5% (inactive)
same,inhibition,"[16]; cisplatin combo, at 0.05 µM",79.9%
same,inhibition,"[16]; cisplatin combo, at 0.5 µM",-13.5%
same,inhibition,"[16]; cisplatin combo, at 5 µM",-13.1%
same,inhibition,"[16]; measured here: 5 uM single agent, at 5 µM",-7.65%
same,inhibition,[17]; at 0.5 µM,27.1% (inactive)
same,inhibition,"[17]; measured here: with BGB IC20, at 0.5 µM",35.5%
same,inhibition,"[17]; measured here: with BGB IC20, at 5 µM",78%
same,inhibition,"[17]; measured here: with cisplatin IC20, at 0.5 µM",16.8%
same,inhibition,"[17]; measured here: with cisplatin IC20, at 5 µM",94.9%
same,inhibition,"[17]; single agent, at 5 µM",79.3%
same,inhibition,[18]; at 0.5 µM,12% (inactive)
same,inhibition,"[18]; measured here: BGB combination, at 0.5 µM",0.276%
same,inhibition,"[18]; measured here: BGB combination, at 5 µM",32.6%
same,inhibition,"[18]; measured here: cisplatin combination, at 0.5 µM",-4.07%
same,inhibition,"[18]; measured here: cisplatin combination, at 5 µM",57.7%
same,inhibition,[19]; at 0.5 µM,21.2% (inactive)
same,inhibition,"[19]; cisplatin combination, at 0.5 µM",28.2%
same,inhibition,"[19]; cisplatin combination, at 5 µM",33.5%
same,inhibition,"[19]; measured here: BGB IC40 combination 0.05 uM, at 0.05 µM",-29.9%
same,inhibition,"[19]; single agent, at 5 µM",41.3%
same,inhibition,[20]; at 0.5 µM,16.5% (inactive)
same,inhibition,"[20]; cisplatin combo, at 5 µM",59.1%
same,inhibition,"[20]; measured here: BGB IC40 combination, at 0.05 µM",-1.59%
same,inhibition,"[20]; measured here: combination with cisplatin, at 0.5 µM",23.5%
same,inhibition,"[20]; single agent, at 5 µM",62.1%
